This note sets out measurements from PubChem BioAssay (Tox21).

The nature of assay [1]: qHTS assay for small molecules that induce genotoxicity in human embryonic kidney cells expressing luciferase-tagged ATAD5 (AID 651632). Further: nearly all actives have a fitted effect of over 15% in size. The procedure, abridged: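 DMSO vehicle served as the control. HEK293T reporter cells, 16 hr at 37C, then 30 min Amplite at room temperature; ATAD5 induction is measured as luciferase activity.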
Assay [2] can be described thus: qHTS assay for small molecule agonists of the p53 signaling pathway - cell viability (AID 651633; calls by dose curve;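 further: p53RE-bla HCT reporter cells with a stable beta-lactamase p53 reporter; series mostly up to about 83 µM; nearly all actives have a fitted effect of over 30% in size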). In a few lines: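 p53RE-bla cells were treated with compound for 16 hours at 37 C. Cytotoxicity was then measured as CellTiter-Glo luminescence after 30 min at room temperature.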
Assay [3] can be described thus: qHTS assay for small molecules that induce genotoxicity in human embryonic kidney cells expressing luciferase-tagged ATAD5 - cell viability (AID 651634; calls by dose curve; further: nearly all actives have a fitted effect of over 25% in size). In a few lines: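 Here HEK293T cells with the ATAD5 luciferase reporter are incubated with test compounds for 15.5 hr, and cytotoxicity is then gauged by measuring protease activity in live cells using fluorescence.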

Assay [4] can be described thus: qHTS assay for small molecule disruptors of the mitochondrial membrane potential - cell viability (AID 720634; calls by dose curve;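 further: human HepG2 liver cancer cells; series mostly up to about 83 µM; nearly all actives have a fitted effect of over 20% in size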). In a few lines:
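Viability of HepG2 cells is scored from ATP content by luminescence; cells are exposed to compound for 1 hr at 37 C and 5% CO2, then dosed with m-MPI dye before the CellTiter-Glo reagent.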

The nature of assay [5]: qHTS assay for small molecule disruptors of the mitochondrial membrane potential (AID 720635). The procedure, abridged: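 HepG2 cells exposed to compound 1 hr at 37C, then Mito-MPS dye 30 min. Ratio read of aggregate (540/590 nm) versus monomer (490/535 nm) fluorescence.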
Assay [6] is described as follows: qHTS assay to test for compound auto fluorescence at 590 nm (red) in HepG2 cells (AID 720674). In a few lines: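 HepG2 cells, 2,000 per well in MEM with 10% FBS, attached overnight at 37 C, then got 23 nL compound or DMSO. After 1 hr at 37 C, 5% CO2, red fluorescence was read at 540/590 nm against Rose Bengal sodium as reference.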
Assay [7] is described as follows: qHTS assay to test for compound auto fluorescence at 535 nm (green) in HepG2 cells (AID 720675).
A short description of assay [8]: qHTS assay to test for compound auto fluorescence at 460 nm (blue) in HEK293 cells (AID 720678). Further: potency means the concentration at half of the fitted maximal effect. The procedure, abridged: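 HEK293 cells (2,000 per well, medium with 10% dialyzed FBS) attached for 4-5 hr at 37C, then received compound and stood overnight at 37C, 5% CO2. Blue fluorescence was read at Ex/Em 405/460 nm and expressed relative to triamterene.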
A short description of assay [9]: qHTS assay to test for compound auto fluorescence at 590 nm (red) in HEK293 cells (AID 720679). In a few lines: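 HEK293 cells (2,000/well, medium with 10% dialyzed FBS) attached for 4-5 hr at 37C, received 23 nL compound and were incubated overnight at 37C, 5% CO2. Red fluorescence was then read at 540/590nm Ex/Em, referenced to Rose Bengal sodium.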
The nature of assay [10]: qHTS assay to test for compound auto fluorescence at 535 nm (green) in HEK293 cells (AID 720680).
The nature of assay [11]: qHTS assay to test for compound auto fluorescence at 460 nm (blue) in HEK293 cell free culture (AID 720681). Further: potency means the concentration at half of the fitted maximal effect. The procedure, abridged:
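Compounds were added to cell-free DMEM with 10% FBS and fluorescence read directly. The blue channel used 405 nm excitation and 460 nm emission, with triamterene as the reference fluorophore.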

Assay [12] in a line: qHTS assay to test for compound auto fluorescence at 535 nm (green) in HEK293 cell free culture (AID 720682). The procedure, abridged: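 Using fluorescein as calibrant, autofluorescence was quantified at 485/535 nm in cell-free DMEM containing 10% FBS after pintool addition of compound or vehicle.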
Assay [13] can be described thus: qHTS assay to test for compound auto fluorescence at 590 nm (red) in HEK293 cell free culture (AID 720683). The procedure, abridged:
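Cell-free wells of DMEM with 10% FBS received compound, and intrinsic fluorescence was read at excitation/emission 540/590 nm. Values expressed as equivalence to Rose Bengal sodium.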

Assay [14] is described as follows: qHTS assay to test for compound auto fluorescence at 590 nm (red) in HepG2 cell free culture (AID 720684). In a few lines: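 Rose Bengal sodium served as the reference for red signal. Test compounds were dispensed into serum-containing MEM (10% FBS) without cells, and plates were read at 540/590 nm.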
A short description of assay [15]: qHTS assay to test for compound auto fluorescence at 460 nm (blue) in HepG2 cell free culture (AID 720685). Further: potency means the concentration at half of the fitted maximal effect. The procedure, abridged: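 Cell-free plates of MEM plus 10% FBS received 23 nL compound or DMSO vehicle; blue-channel (405/460 nm) intensity scored against triamterene as reference fluorophore.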
Assay [16] is described as follows: qHTS assay to test for compound auto fluorescence at 535 nm (green) in HepG2 cell free culture (AID 720686).
The nature of assay [17]: qHTS assay to test for compound auto fluorescence at 460 nm (blue) in HepG2 cells (AID 720687). Further: potency means the concentration at half of the fitted maximal effect. In a few lines: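 HepG2 cells in MEM with 10% FBS, attached overnight at 37 C, were exposed to compound or DMSO for 1 hr at 37 C, 5% CO2. Blue fluorescence was read at 405/460 nm, with triamterene as reference fluorophore.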
Assay [18] has as its target Glucocorticoid receptor (Homo sapiens) (UniProt P04150). In words: qHTS assay to identify small molecule agonists of the glucocorticoid receptor (GR) signaling pathway (AID 720691; active means well fitted activation curve with a large enough effect in the signal ratio in the repeat runs, not every such curve was filed as active; the % refers to the signal ratio). The procedure, abridged: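 Compounds in DMSO, alongside positive controls, were added to GR-bla HeLa reporter cells and incubated 18 h at 37 C; GRE-driven beta-lactamase was detected by fluorescence after 2 h with FRET substrate at room temperature.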

For assay [19] the target is unchanged. Put plainly: qHTS assay to identify small molecule antagonists of the glucocorticoid receptor (GR) signaling pathway (AID 720692; active means well fitted inhibition curve with a large enough effect in the signal ratio in the repeat runs, not every such curve was filed as active; the % refers to the signal ratio). The procedure, abridged: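 In a 1536-well cell format, compounds were added 4 h after seeding GR-bla HeLa cells, together with dexamethasone at 5 nM final; reporter activity was measured by FRET-substrate fluorescence following 18 h at 37 C.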

Each structure is given as a SMILES string. Unmarked numbers belong to inactive results. Results filed as inconclusive are left out. Calls of active or inactive are those of the source. Unless noted, the call rests on the fitted dose curve; in most records, active means well fitted curve in the direction sought with a large enough effect in the repeat runs; inconclusive means weak or mixed curves; inactive means no such curve, though single readings can be large; an effect the other way counts as inactive or inconclusive.
On the % scale 0 is the no-effect control and ±100 the full control effect; tags describe the fitted curve by direction and shape or compound fluorescence and quenching.

Chain of Glucocorticoid receptor (Homo sapiens) (P04150 whole entry, looked up): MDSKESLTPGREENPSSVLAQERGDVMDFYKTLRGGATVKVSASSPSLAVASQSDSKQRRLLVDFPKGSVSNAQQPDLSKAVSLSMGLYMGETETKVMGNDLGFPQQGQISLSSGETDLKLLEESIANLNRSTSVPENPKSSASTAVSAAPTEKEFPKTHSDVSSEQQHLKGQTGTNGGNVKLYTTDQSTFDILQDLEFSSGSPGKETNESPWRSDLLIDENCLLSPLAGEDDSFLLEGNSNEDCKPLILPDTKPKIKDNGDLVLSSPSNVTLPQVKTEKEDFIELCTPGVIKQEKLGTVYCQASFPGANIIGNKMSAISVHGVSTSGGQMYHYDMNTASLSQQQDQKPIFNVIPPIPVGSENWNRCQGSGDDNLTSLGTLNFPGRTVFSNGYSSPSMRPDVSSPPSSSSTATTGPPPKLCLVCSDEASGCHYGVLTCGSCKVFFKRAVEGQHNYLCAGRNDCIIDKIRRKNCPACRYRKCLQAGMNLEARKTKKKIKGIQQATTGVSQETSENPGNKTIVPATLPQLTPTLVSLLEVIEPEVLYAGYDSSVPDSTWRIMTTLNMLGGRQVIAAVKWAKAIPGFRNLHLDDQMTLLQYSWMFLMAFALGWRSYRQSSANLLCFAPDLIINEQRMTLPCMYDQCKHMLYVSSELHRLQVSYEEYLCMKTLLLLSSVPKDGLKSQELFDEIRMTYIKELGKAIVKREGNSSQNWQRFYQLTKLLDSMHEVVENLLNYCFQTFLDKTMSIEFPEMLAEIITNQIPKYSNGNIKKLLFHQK

With `Nc1cc(N)cc(C(=O)O)c1`, the Potency result in assay [1], in assay [2], in [3], in assay [4], in assay [5] and in assay [8] was “inactive” throughout. In addition, the Potency entry in assay [11], in [15], in [17], in [18] and in [19] was “inactive” in each case. Moreover, the call in [6], in assay [7], in [9], in [10], in [12] and in [13] was inactive. For the same molecule, the result in [14] and in assay [16] was inactive.
On to `CC(C)c1cccc(C(C)C)c1N`, for which the Potency result in assay [1], in [2], in assay [3], in [4], in assay [5] and in [8] was “inactive” throughout. Also, the Potency result in assay [11], in [15], in assay [17], in [18] and in assay [19] was “inactive” in each case. Also, the molecule was called inactive in [6], in [7], in assay [9], in assay [10], in [12] and in assay [13]. Also, the molecule was classed as inactive in assay [14] and in assay [16].
Consider `Nc1ccc2cc(S(=O)(=O)O)ccc2c1`, for which the Potency entry in assay [1], in assay [2], in [3], in assay [4], in [5] and in assay [18] was “inactive” in each case. Also, the Potency result in [19] was “inactive”. Also, the result in assay [6], in assay [7], in assay [9], in assay [10], in assay [12] and in assay [13] was inactive. Besides, the molecule was classed as inactive in assay [14] and in assay [16]. The Potency in assay [8] was 31.6 µM [fluorescent] (active); in assay [11], 31.6 µM (active); in assay [15] it was 31.6 µM [fluorescent] (active); in assay [17], 31.6 µM [fluorescent] (active).
As for `C=C(C)C(=O)NCCC[N+](C)(C)C`, the Potency entry in assay [1], in assay [2], in assay [3], in [4], in assay [5] and in [8] was “inactive” in each case. The Potency entry in assay [11], in [15], in assay [17], in [18] and in assay [19] was “inactive” in each case. The outcome in assay [6], in assay [7], in assay [9], in assay [10], in assay [12] and in assay [13] was inactive. The molecule was called inactive in assay [14] and in [16].
As for `C=C(C)[C@@H]1CCC2=CC(=O)C[C@@H](C)[C@]2(C)C1`, the Potency entry in assay [1], in assay [2], in [3], in assay [4], in [8] and in [11] was “inactive” throughout. The Potency result in [15] and in assay [17] was “inactive” throughout. The molecule was called inactive in assay [6], in assay [7], in [9], in assay [10], in assay [12] and in assay [13]. Also, the result in assay [14] and in [16] was inactive.
For the molecule `CN(C)CCn1nnnc1SCC1=C(C(=O)O)N2C(=O)[C@@H](NC(=O)Cc3csc(N)n3)[C@H]2SC1`, the Potency result in assay [1], in [2], in assay [3], in [4], in assay [5] and in assay [18] was “inactive” in each case. For the same molecule, the Potency entry in assay [19] is “inactive”. The fluorescence, relative to Rose Bengal in assay [6] was -0.434% [at 18.6 µM]. Besides, the fluorescence, % of fluorescein control in assay [7] was -0.0016% [at 18.6 µM]; in assay [16] it was 0.0098% [at 18.6 µM]. The fluorescence, % of triamterene in assay [8] is 0.477% [at 18.6 µM]. In addition, the fluorescence, % of fluorescent control in assay [9] is -0.137% [at 18.6 µM]; in [11], 0.443% [at 18.6 µM]; in assay [13], 0.0008% [at 18.6 µM]; in [15] it was 0.31% [at 18.6 µM]; in assay [17] it was 0.222% [at 18.6 µM]. The fluorescence, % of fluorescein in assay [10] is 0.129% [at 18.6 µM]. For the same molecule, in assay [12], the activity change was 0.0595% [at 18.6 µM]. In addition, the fluorescence, % of Rose Bengal in [14] was 0.544% [at 18.6 µM].
